In the supplement of paper PMC6555819:

test system: PXR homodimer (NR concentration 270 nM); experiment: PBM binding z-score (relative to random genomic background probes); higher = stronger binding; sequences stand for … in GC…GCGATTGACAGCGTAGAATGAAGG
How it was run: (§1)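 Regression normalization was applied to scanned fluorescence from custom Agilent 4×180K protein-binding microarrays. Before scanning, arrays were incubated 1 h with ligand-free nuclear receptor dimers, and binding was detected with antibodies against each partner (one per run). Binding z-scores use the random background probes as reference.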

Row | Sequence | PBM binding z-score
1 | GCTTACGAGTCAAAGGTTATAGCATGAATAGAAT | -0.0683
2 | CCTAGTTGGTCCGGAGGTCACACACCGGATATGA | 1.54
3 | TAGCCTAGGTCATGCAGGCCAGTATAGTGTCGGC | -0.409
4 | TAGCATAGGTCATGGGCCAGTATACCACGCGAAC | -0.144
5 | TCATACAGGTAAAAGGTGAAAGTCGGTGTGGTAA | 0.448
6 | TCAAGCAGGCCAGAGGGTCACTCAAGAGGTACGG | -0.357
7 | CTACCAAGGTGAACAAGGTCGTCGATTACTATTC | 0.761
8 | TCTGCTAGGTCAACGAGGGTCAGCTAATCTGCTA | -0.4
9 | TCTTGTGGATCAGCAGGTTAAGAAAGCTGGCCAA | -0.204
10 | CCTACTGGACCATTCAGAGGTCATTGATCATATG | 3.43
11 | ATCGAAAGATCGACGAGGTGAGTATACACCGTTT | 0.0422
12 | CCAGACAGGTGAGAAGGTAAGTCAGCCTCGATTA | 0.339
13 | GTGACTGGGGCAAAGCAGGTTACCATAAGGTTGG | -0.0315
14 | GCTAGCAGGCCATTTGGGTCACTGAATGACGGGC | -0.19
15 | TCATATAGGTAAATGCTAGGTAAAAGTCCGATCT | 0.893
16 | ACAGACAGGTGATGAAGGGAACTCAGGCTATCAT | 0.482
17 | GCTAGTTGGTCAGTAAAAGGTCACACCCCGGTCG | 0.747
18 | ACTATTTGTTGACTTAGGGCAACCGATACGACGC | 0.38

test system: RARa:RXR (NR concentration 270 nM, RXRa partner concentration 90 nM); experiment: as above
How it was run: as §1

Row | Sequence | PBM binding z-score
19 | TCTTGTAGATCAAGCAGGCTAAGAAAGCCTGAGT | -0.588
20 | ACTAGCAGACCAAGGGTCACTCAAGATTAGTCCG | 3.46
21 | GCGACTGGGGCAAAGCCGGTTACCATAAGGTTGG | -0.45
22 | ATATGTAGGGTATCGGGTCATTCAGTTTGCGCAT | 2.95
23 | CGTCCAAGGTTATAGGAGGTCAGTGAAGACAGAT | 3.66
24 | ACTATTAGTTGAGACGAAGGCAACCGATAGGTTG | -0.552
25 | CCGACTGGGGCAGAAGGTTACCATAAGCCAGCCC | 0.736
26 | TCATATAGCTAAACAGGTGAAAGTCCGTAAGTTA | 0.404
27 | CGAACTAGGTCGGAACAGGACAGTGAAGGATGAT | 0.314
28 | TAGCCTAGGTCATTGGGCCAGTATCGTACGCATC | 2.39
29 | TCTCGGAGGACACGAAGGGCAGAGCTTTCCAGAG | -0.136
30 | TCTGCTAGGTCAGTTGGTCAGTTAACGAGCTGCC | 0.398
31 | ACTAGCAGGCCAAGGGTCACTTAAGATTAGTCCG | 4.13
32 | CCTCGGGGGACAGAAGGTCAGAGCTGTCCGCTTT | 3.08
33 | GCTCGGATGACAAGGTCAGAGCTTTGTCCGTAGA | 2.09
34 | CCTACTGGGCCACCAGGTCATTGATATCAACGTT | 1.75
35 | TGAATGAGGTTAAAGAACAGGGAACGTGGCGTCG | 1.52
36 | GCGACTGGGGCATCAGCAGGTTACGATAACTTAA | 0.42
37 | TAGCCTAGGTCATTCAGGAGCCAGTATAGAAAGC | 2.19
38 | ACTGACAGGTGAGTGAAGGTAACTCAGCTGGACG | 0.381

Row | Sequence | PBM binding z-score
39 | AATACAGGGTCATCGTAGGCCAGAGGACGCACAG | 4.98
40 | CGAACTGGGTCATTGACAGGACAGTGAATAGTAA | 2.18
41 | GCTTACGAGTCAAAGGTTATAGCATGAATAGAAT | 4.4
42 | CCTAGTTGGTCCGGAGGTCACACACCGGATATGA | 4.43
43 | TAGCCTAGGTCATGCAGGCCAGTATAGTGTCGGC | 2.37
44 | TAGCATAGGTCATGGGCCAGTATACCACGCGAAC | 4.27
45 | TCATACAGGTAAAAGGTGAAAGTCGGTGTGGTAA | 3.13
46 | TCAAGCAGGCCAGAGGGTCACTCAAGAGGTACGG | 2.52
47 | CTACCAAGGTGAACAAGGTCGTCGATTACTATTC | 2.65
48 | TCTGCTAGGTCAACGAGGGTCAGCTAATCTGCTA | 4.03
49 | TCTTGTGGATCAGCAGGTTAAGAAAGCTGGCCAA | 0.573
50 | CCTACTGGACCATTCAGAGGTCATTGATCATATG | 4.69
51 | ATCGAAAGATCGACGAGGTGAGTATACACCGTTT | 0.105
52 | CCAGACAGGTGAGAAGGTAAGTCAGCCTCGATTA | 0.396
53 | GTGACTGGGGCAAAGCAGGTTACCATAAGGTTGG | 1.99
54 | GCTAGCAGGCCATTTGGGTCACTGAATGACGGGC | 0.876
55 | TCATATAGGTAAATGCTAGGTAAAAGTCCGATCT | 0.814
56 | ACAGACAGGTGATGAAGGGAACTCAGGCTATCAT | -0.121
57 | GCTAGTTGGTCAGTAAAAGGTCACACCCCGGTCG | 5.06
58 | ACTATTTGTTGACTTAGGGCAACCGATACGACGC | 0.364

test system: RARa homodimer (NR concentration 270 nM); experiment: as above
How it was run: as §1

Row | Sequence | PBM binding z-score
59 | TCTTGTAGATCAAGCAGGCTAAGAAAGCCTGAGT | -1.2
60 | ACTAGCAGACCAAGGGTCACTCAAGATTAGTCCG | 1.31
61 | GCGACTGGGGCAAAGCCGGTTACCATAAGGTTGG | -0.427
62 | ATATGTAGGGTATCGGGTCATTCAGTTTGCGCAT | 0.891
63 | CGTCCAAGGTTATAGGAGGTCAGTGAAGACAGAT | 0.744
64 | ACTATTAGTTGAGACGAAGGCAACCGATAGGTTG | 0.662
65 | CCGACTGGGGCAGAAGGTTACCATAAGCCAGCCC | -0.0153
66 | TCATATAGCTAAACAGGTGAAAGTCCGTAAGTTA | 0.0178
67 | CGAACTAGGTCGGAACAGGACAGTGAAGGATGAT | -0.0866
68 | TAGCCTAGGTCATTGGGCCAGTATCGTACGCATC | 0.0894
69 | TCTCGGAGGACACGAAGGGCAGAGCTTTCCAGAG | -1.15
70 | TCTGCTAGGTCAGTTGGTCAGTTAACGAGCTGCC | -1.15
71 | ACTAGCAGGCCAAGGGTCACTTAAGATTAGTCCG | 0.362
72 | CCTCGGGGGACAGAAGGTCAGAGCTGTCCGCTTT | -0.112
73 | GCTCGGATGACAAGGTCAGAGCTTTGTCCGTAGA | -1.1
74 | CCTACTGGGCCACCAGGTCATTGATATCAACGTT | 0.342
75 | TGAATGAGGTTAAAGAACAGGGAACGTGGCGTCG | 0.262
76 | GCGACTGGGGCATCAGCAGGTTACGATAACTTAA | -0.452
77 | TAGCCTAGGTCATTCAGGAGCCAGTATAGAAAGC | -0.28
78 | ACTGACAGGTGAGTGAAGGTAACTCAGCTGGACG | -0.0244

Row | Sequence | PBM binding z-score
79 | AATACAGGGTCATCGTAGGCCAGAGGACGCACAG | 0.699
80 | CGAACTGGGTCATTGACAGGACAGTGAATAGTAA | 0.276
81 | GCTTACGAGTCAAAGGTTATAGCATGAATAGAAT | -0.195
82 | CCTAGTTGGTCCGGAGGTCACACACCGGATATGA | 1.45
83 | TAGCCTAGGTCATGCAGGCCAGTATAGTGTCGGC | -0.161
84 | TAGCATAGGTCATGGGCCAGTATACCACGCGAAC | 0.528
85 | TCATACAGGTAAAAGGTGAAAGTCGGTGTGGTAA | 1.16
86 | TCAAGCAGGCCAGAGGGTCACTCAAGAGGTACGG | -0.42
87 | CTACCAAGGTGAACAAGGTCGTCGATTACTATTC | 0.41
88 | TCTGCTAGGTCAACGAGGGTCAGCTAATCTGCTA | -0.252
89 | TCTTGTGGATCAGCAGGTTAAGAAAGCTGGCCAA | 0.249
90 | CCTACTGGACCATTCAGAGGTCATTGATCATATG | 1.66
91 | ATCGAAAGATCGACGAGGTGAGTATACACCGTTT | -0.0578
92 | CCAGACAGGTGAGAAGGTAAGTCAGCCTCGATTA | 0.66
93 | GTGACTGGGGCAAAGCAGGTTACCATAAGGTTGG | -0.0502
94 | GCTAGCAGGCCATTTGGGTCACTGAATGACGGGC | -0.661
95 | TCATATAGGTAAATGCTAGGTAAAAGTCCGATCT | 1.8
96 | ACAGACAGGTGATGAAGGGAACTCAGGCTATCAT | 0.0733
97 | GCTAGTTGGTCAGTAAAAGGTCACACCCCGGTCG | 0.952
98 | ACTATTTGTTGACTTAGGGCAACCGATACGACGC | 0.997
